Shown are actives, neighbours in structure and some others; about 5.7% of the full set was active somewhere.
AHR activator = human AHR activation | AHR-responsive luciferase reporter cells, luminescence | activation, % at 5 µM | hit rate 2.5% among 320,000 | AID 2796; in the data active = activation above about 47%
hgDAF12 agonist = hgDAF-12 agonism, primary luciferase screen | AID 687014 | HEK293 GAL4-hgDAF12 UAS-luciferase reporter, agonist luminescence; normalized to butyrate control | hit rate 1.8% among 370,000 | activation, % at 6.8 µM;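 active = activation above a cutoff set at the mean of all screened compounds plus 3 SD, cut at about 10% in these data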
ssDAF-12 act = activators of S. stercoralis DAF-12 nuclear receptor | HEK293 ssDAF-12/GRIP1 lit1-tk-luc reporter, luminescence; % of 3 µM dafachronic acid response | activation, % at 6.8 µM | hit rate 1% among 370,000 | AID 652126;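 active = activation above the mean over all tested compounds plus 3 SD, cut at about 0.9% in these data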
DAX1 inh-1 = inhibitors of DAX1 repression of SF-1 activated StAR promoter; HEK293T StAR-luciferase reporter, SF-1/DAX-1 repression relief; inhibition, % at 6.8 µM; hit rate 1.1% among 370,000; AID 652010;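 active = inhibition above the mean over all tested compounds plus 3 SD, cut at about 3.6% in these data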;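 note: higher inhibition means more luminescence from relief of DAX-1 repression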
DAX1 inh-2 = inhibitors of human orphan nuclear receptor DAX1 (NR0B1); HEK293 Gal4-DAX1 luciferase reporter, luminescence; hit rate 0.99% among 340,000; P51843; inhibition, % at 6.75 µM;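 active = inhibition above the mean over all tested compounds plus 3 SD, cut at about 4.2% in these data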;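 note: inhibition shows as a rise in luminescence from relieved DAX1 repression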
hcDAF-12 act = H. contortus DAF-12 activation, primary screen; activation, % at 6.8 µM; HEK293 hcDAF-12 lit1-tk-luc reporter, luminescence; 0% DMSO, 100% Δ7-dafachronic acid; hit rate 1.4% among 370,000;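 active = activation above the mean of all tested compounds plus 3 SD, cut at about 5.5% in these data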
Of the large screens only hits and unclear results are named; the others gave an inactive call.

O=C(Cc1cccs1)Nc1nnc(SCc2ccc(Br)cc2)s1	AHR activator 47.6
c1coc(-c2nnc3sc(-c4cccs4)nn23)c1	AHR activator 55
CCCCC(=O)N/C(N)=N/c1nc2ccccc2o1	hgDAF12 agonist 12, DAX1 inh-2 16
Cc1ccc2oc(=O)c(/C=C(\O)c3cccs3)nc2c1	DAX1 inh-2 5.6, hcDAF-12 act 5.6
CCCCn1nnnc1C(c1cc2ccccc2o1)N1CCN(C/C=C/c2ccccc2)CC1 (configuration not stated)	none (no result: AHR activator, DAX1 inh-2)
O=C(c1ccco1)N1CCN(Cc2cn[nH]c2-c2cccc3ccccc23)CC1	none
COc1cccc([C@@H]2Oc3ccc(OC)cc3C(=O)[C@H]2OC(=O)NCc2ccc3c(c2)OCO3)c1	AHR activator 54.1 (no result: hgDAF12 agonist, ssDAF-12 act, DAX1 inh-1, DAX1 inh-2, hcDAF-12 act)
COc1ccc(S(=O)(=O)NNC(=O)Nc2ccc(F)cc2F)c(OC)c1	none
COC(=O)c1c(NC(=O)CN2CCN(c3ccccc3Cl)CC2)sc(C)c1C	ssDAF-12 act 1.1
Fc1ccc(NC(=S)Nc2cccc3ccccc23)cc1	AHR activator 50.3, hcDAF-12 act 5.7
COc1ccccc1CN1CC(C(=O)N2CCC(OC)CC2)CCC1=O (configuration not stated)	none
COC(=O)c1ccc(CSc2nnc(C)s2)cc1	none
COc1nc(-c2ccccc2)ccc1-c1noc(-c2ccccc2)n1	none
O=C(O)c1cc(S(=O)(=O)N2CCCCC2)ccc1N1CCCC1	none
COCc1cc(N2CCN(C(=O)OC(C)(C)C)C[C@@H]2C)ccc1N1CC[C@H](O)C1	none (no result: AHR activator, DAX1 inh-2)
Cc1nc(NCc2ccccc2)sc1C(=O)Nc1ccccc1	none
CN(CC(=O)Nc1cccc(F)c1)C(=O)c1cccc(S(=O)(=O)N2CCN(Cc3ccccc3)CC2)c1	ssDAF-12 act 11 (no result: AHR activator)
COc1cc(NC(=O)C2CCCCC2)c(OC)cc1NC(=O)c1ccccc1	AHR activator 54.4
CCC1CN(C(=O)N2CCC(C(=O)NCc3cc(OC)c(OC)c(OC)c3)CC2)c2ccccc2O1 (configuration not stated)	none
CCOC(=O)c1oc2ccccc2c1COC(=O)CNC(=O)c1cccc(C)c1	none
Cc1c(C(=O)Nc2ccccc2)sc2nc[nH]c(=O)c12	none
CC(C)[C@H](NC(=O)OCc1ccccc1)C(=O)OCC(=O)N1CCCCC1	hgDAF12 agonist 12 (no result: AHR activator)
O=C(N/N=C/c1ccncc1)c1cccs1	none (no result: hgDAF12 agonist, ssDAF-12 act, DAX1 inh-1, hcDAF-12 act)
COc1ccc(OC)c2sc(NC(=O)c3cccc(N4C(=O)CCC4=O)c3)nc12	DAX1 inh-2 4.5
CC(C)Cc1nc(SCc2cccnc2)c2c(=O)n(C)c(=O)n(C)c2n1	none
COc1ccccc1N=c1sc2ccccc2n1C	none
Cc1cc(OCC(=O)NCc2ccncc2)c2c(C)cc(=O)oc2c1	AHR activator 61.5
COC(=O)[C@]12C[C@H](CC(=O)NCc3ccc(C)o3)C(=O)N(CCC3=CCCCC3)C1=C[C@H](C1CCCC1)O[C@@H]2C	none (no result: AHR activator, DAX1 inh-2)
CC(Oc1ccc(Cl)cc1)C(=O)NCC1CCCO1 (configuration not stated)	none
CC1(C)Cc2c(cnn2-c2ccc(F)cc2)C(NC(=O)CCc2ccncc2)C1 (configuration not stated)	none (no result: AHR activator)
COc1ccc2nc(-c3cccc(N)c3)[nH]c2c1	none
CS(=O)(=O)NN1C(=O)c2ccccc2NC1c1ccccc1O (configuration not stated)	none
Cn1c(SCc2ccccc2)nnc1-c1ccco1	hgDAF12 agonist 12.7
CN(C)c1ccc(/C=N\Nc2ccccn2)cc1	DAX1 inh-2 6.2
CSc1cnn(CCC#N)c(=O)n1	ssDAF-12 act 1.2, hcDAF-12 act 6.0 (no result: AHR activator, DAX1 inh-2)
Cc1cccc(-n2c(=S)[nH]c3c(oc4ccccc43)c2=O)c1	AHR activator 62
Clc1ccc(OCCn2ccnc2)c2ccccc12	AHR activator 74
CC(C)OC(=O)NCN1C(=O)C2C3C=CC(C3)C2C1=O (configuration not stated)	hgDAF12 agonist 11
O=C1c2ccccc2C(=O)N1CC(O)CN1CCOCC1 (configuration not stated)	ssDAF-12 act 3.9
CC(C)(C)c1ccc(NC(=O)Nc2ccc3ccccc3n2)cc1	none
O=[N+]([O-])c1cc([N+](=O)[O-])c(Oc2cc(F)ccc2F)cc1NN1CCCCC1	none
Cc1oc2ccc(OCC(N)=O)cc2c1C(=O)OC(C)C	AHR activator 59
CC1CC(=S)Nc2ccccc2N1C(=O)Nc1ccccc1 (configuration not stated)	DAX1 inh-2 5.2
Cc1ccc(C2c3c(-c4ccccc4)n[nH]c3C(=O)N2c2ccccc2)cc1 (configuration not stated)	none (no result: AHR activator, DAX1 inh-2)
CC(=O)C(C)Oc1ccc2c3c(c(=O)oc2c1)CCCC3 (configuration not stated)	none
CCCCc1ccc(NC(=O)NCc2ccccn2)cc1	none
Cn1c2ccccc2c2nnc(SCCN3CCOCC3)nc21	hcDAF-12 act 6.3 (no result: AHR activator)
CC(NC(=O)c1cccc(F)c1)C1CC2CCC1C2 (configuration not stated)	none
O=C(O)c1cccc(COc2ccc(CO)cc2Cl)c1	DAX1 inh-1 3.6
COc1cc(C=NNc2ccccc2[N+](=O)[O-])cc(OC)c1OC	none (no result: AHR activator)
CCCCn1c2ccccc2c2nnc(SCC(=O)NC3=NN=C(c4ccccc4)CS3)nc21	AHR activator 61 (no result: DAX1 inh-2)
O=C(CSc1nc2c(cnn2-c2ccccc2)c(=O)[nH]1)NC1CCS(=O)(=O)C1 (configuration not stated)	DAX1 inh-2 5.7
CCOc1ccc(C(=O)Nc2nnn(CC)n2)cc1	hgDAF12 agonist 11.6
COC(=O)CSc1nc2ccc(C)cc2[nH]1	none
CCOc1ccccc1N=NC1C(=O)N(C(N)=S)N=C1C (configuration not stated)	AHR activator 65
c1ccc(CNc2nc3ccccc3n3cnnc23)nc1	AHR activator 50.4
CCCC1=NN2C(=N)/C(=C\c3ccc(OCCOc4ccc(NC(C)=O)cc4)c(OC)c3)C(=O)N=C2S1	none
O=S(=O)(NCc1csc(-c2cccnc2)n1)c1cccs1	ssDAF-12 act 0.9
COC(=O)c1ccc(-c2ccc3c(c2)[C@]2(CCC[C@@H](OCc4ccccc4)[C@@H]2NC(=O)CCc2ccccc2)C(=O)N3Cc2ccccc2)cc1	none (no result: AHR activator, DAX1 inh-2)
Cc1cc(/C=C(\C#N)C(=O)NC2CC2)c(C)[nH]1	AHR activator 57.5, hgDAF12 agonist 11.9
O=c1ccn(C2CC(O)C(COC(c3ccccc3)(c3ccccc3)c3ccccc3)O2)c(=O)[nH]1 (configuration not stated)	none (no result: AHR activator, DAX1 inh-2)
CN(CC(=O)NCCCN1CCOCC1)S(=O)(=O)c1cc(Cl)ccc1Cl	none (no result: AHR activator)
COc1cc(=O)n(C)c2c(OCC3OC(C)(C)OC3(C)C)cccc12 (configuration not stated)	none
COC(=O)[C@@H]1C[C@@H](c2ccccc2)[C@H](C)C1(C)C	none
CC1=NN(c2ccccc2)C(=O)C1N=Nc1ccc(C)cc1 (configuration not stated)	none (no result: hgDAF12 agonist, ssDAF-12 act, DAX1 inh-1, DAX1 inh-2, hcDAF-12 act)
O=C(CSc1nc(-c2ccco2)cc(C(F)(F)F)n1)NCCN1CCOCC1	DAX1 inh-2 6.0
